Assay results from PubChem BioAssay AID1159580 (chemical genetic matrix, 2015).
Several values for one entry are separate records, joined by “and”; a condition that tells them apart may be missing. Equal entries are not always repeated. Out of some 5,500 compounds screened, about 2,000 (36%) were called active. Roughly 18% stayed inconclusive and do not appear here. No stated cut-off is given here; in the data, active means normalized growth mostly below about 0.91 (no sharp cut-off); inconclusive means no clear call, values can overlap the other calls; inactive means mostly above about 0.92. The list shows a part of the results.

Assay: chemical genetic growth profiling, strain panel (AID 1159580);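 further: tested at 20 µM; growth read once vehicle control cultures reached saturation at 30 °C; 1 = growth at the plate median or of vehicle wells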
Settings: S. cerevisiae deletion strains, growth OD

Measured: normalized growth

CC(=O)N=c1sc(S(N)(=O)=O)nn1C
inactive: locus YAL013W, strain DEP1, stronger effect = lower value 1.01 | locus YAL021C, strain ccr4, stronger effect = lower value 1.01 | locus YAL026C, strain drs2, stronger effect = lower value 1.01 | locus YAL030W, strain snc1, stronger effect = lower value 1 | locus YBL061C, strain skt5, stronger effect = lower value 1.01 | locus YBR009C, strain hhf1, stronger effect = lower value 1 | locus YBR021W, strain FUR4, stronger effect = lower value 1.02 | locus YBR023C, strain chs3, stronger effect = lower value 1.01 | locus YBR171W, strain sec66, stronger effect = lower value 1.03 | locus YBR229C, strain ROT2, stronger effect = lower value 1.01 | locus YBR231C, strain swc5, stronger effect = lower value 1.02 | locus YBR279W, strain paf1, stronger effect = lower value 1.01 | locus YCL011C, strain gbp2, stronger effect = lower value 1.01 | locus YCL016C, strain dcc1, stronger effect = lower value 1.01 | locus YCL029C, strain bik1, stronger effect = lower value 0.995 | locus YCL061C, strain MRC1, stronger effect = lower value 1.01 | locus YCL069W, strain vba3, stronger effect = lower value 1.01 | locus YCR088W, strain abp1, stronger effect = lower value 1.01 | locus YDL005C, strain med2, stronger effect = lower value 1.01 | locus YDL035C, strain GPR1, stronger effect = lower value 1.03 | locus YDL040C, strain nat1, stronger effect = lower value 0.999 | locus YDL074C, strain BRE1, stronger effect = lower value 0.995 | locus YDL101C, strain DUN1, stronger effect = lower value 1.01 | locus YDL134C, strain PPH21, stronger effect = lower value 1.02 | locus YDL185W, strain tfp1, stronger effect = lower value 1.01 | locus YDL192W, strain arf1, stronger effect = lower value 1.01 | locus YDR001C, strain nth1, stronger effect = lower value 1 | locus YDR069C, strain doa4, stronger effect = lower value 1.01 | locus YDR101C, strain arx1, stronger effect = lower value 1 | locus YDR137W, strain rgp1, stronger effect = lower value 1.04 | locus YDR150W, strain NUM1, stronger effect = lower value 1 | locus YDR159W, strain sac3, stronger effect = lower value 0.998 | locus YDR162C, strain NBP2, stronger effect = lower value 1.02 | locus YDR195W, strain ref2 0.991 | locus YDR297W, strain sur2, stronger effect = lower value 1 | locus YDR318W, strain mcm21, stronger effect = lower value 1.02 | locus YDR334W, strain swr1, stronger effect = lower value 1.01 | locus YDR335W, strain msn5, stronger effect = lower value 1.01 | locus YDR388W, stronger effect = lower value 1.01 | locus YDR392W, strain spt3, stronger effect = lower value 1.02 | locus YDR502C, strain sam2, stronger effect = lower value 0.998 | locus YEL003W, strain gim4, stronger effect = lower value 1.01 | locus YEL037C, strain rad23, stronger effect = lower value 1 | locus YEL061C, strain CIN8 (second series), stronger effect = lower value 1.01 | locus YEL061C, strain CIN8, stronger effect = lower value 1 | locus YER015W, strain faa2, stronger effect = lower value 0.989 | locus YER016W, strain bim1, stronger effect = lower value 1.01 | locus YER110C, stronger effect = lower value 1.02 | locus YER111C, strain swi4, stronger effect = lower value 0.994 | locus YER155C, strain BEM2 (second series), stronger effect = lower value 1.02 | locus YER155C, strain BEM2, stronger effect = lower value 1 | locus YER167W, strain BCK2, stronger effect = lower value 1.02 | locus YFR010W, strain ubp6, stronger effect = lower value 1.02 | locus YGL078C, strain dbp3, stronger effect = lower value 1 | locus YGL086W, strain mad1, stronger effect = lower value 0.998 | locus YGL167C, strain pmr1, stronger effect = lower value 1.01 | locus YGL173C, strain kem1, stronger effect = lower value 1.01 | locus YGL227W, strain vid30, stronger effect = lower value 1.01 | locus YGL240W, strain doc1, stronger effect = lower value 1.03 | locus YGL248W, strain PDE1, stronger effect = lower value 0.997 | locus YGL253W, strain hxk2, stronger effect = lower value 1.02 | locus YGR135W, strain pre9, stronger effect = lower value 1.06 | locus YGR252W, strain gcn5, stronger effect = lower value 1.01 | locus YHR013C, strain ard1, stronger effect = lower value 1.03 | locus YHR027C, strain rpn1, stronger effect = lower value 1.02 | locus YHR030C, strain SLT2, stronger effect = lower value 1 and 1.06 | locus YHR079C, strain IRE1 (second series), stronger effect = lower value 1.01 | locus YHR079C, strain IRE1, stronger effect = lower value 1.06 | locus YHR094C, strain hxt1, stronger effect = lower value 1.01 | locus YHR129C, strain ARP1, stronger effect = lower value 1.02 | locus YHR142W, strain chs7, stronger effect = lower value 1.02 | locus YHR200W, strain rpn10, stronger effect = lower value 1.01 | locus YIL066C, strain RNR3, stronger effect = lower value 1 | locus YIL073C, strain SPO22, stronger effect = lower value 1.07 | locus YIL125W, strain kgd1, stronger effect = lower value 0.997 | locus YIR030C, strain dcg1, stronger effect = lower value 0.996 | locus YJL092W, strain hpr5, stronger effect = lower value 1.02 | locus YJL095W, strain BCK1 (second series), stronger effect = lower value 1.01 | locus YJL095W, strain BCK1, stronger effect = lower value 0.989 and 1.05 | locus YJL115W, strain asf1, stronger effect = lower value 1.01 | locus YJL129C, strain trk1, stronger effect = lower value 1 | locus YJL134W, strain LCB3, stronger effect = lower value 1.01 | locus YJL154C, strain vps35, stronger effect = lower value 1 | locus YJL164C, strain tpk1, stronger effect = lower value 1.01 | locus YJL166W, strain qcr8, stronger effect = lower value 0.998 | locus YJL168C, strain set2, stronger effect = lower value 1.01 | locus YJL187C, strain SWE1 (second series), stronger effect = lower value 0.984 | locus YJL187C, strain SWE1, stronger effect = lower value 1.01 | locus YJR043C, strain POL32, stronger effect = lower value 0.986 | locus YJR066W, strain TOR1, stronger effect = lower value 0.984
